# Reference: publication PMC5540273 (PLoS ONE, 2017)
# Experiments:
# Settings in all cases: concentration: 1 μM, replicates: in singlicate; n = 1
# [1] = test system: T1, RSK1(Kin.Dom.1-N-terminal)
# T1 construct: gene RPS6KA1
# [2] = test system: T2, RSK1(Kin.Dom.2-C-terminal)
# T2 construct: gene RPS6KA1
# [3] = test system: T3, RSK2(Kin.Dom.1-N-terminal)
# T3 construct: gene RPS6KA3
# [4] = test system: T4, RSK2(Kin.Dom.2-C-terminal)
# T4 construct: gene RPS6KA3
# [5] = test system: T5, RSK3(Kin.Dom.1-N-terminal)
# T5 construct: gene RPS6KA2
# [6] = test system: T6, RSK3(Kin.Dom.2-C-terminal)
# T6 construct: gene RPS6KA2
# [7] = test system: T7, RSK4(Kin.Dom.1-N-terminal)
# T7 construct: gene RPS6KA6
# [8] = test system: T8, RSK4(Kin.Dom.2-C-terminal)
# T8 construct: gene RPS6KA6
# [9] = test system: S6K1
# [10] = test system: SBK1
# 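Note: KINOMEscan kinase panel screen.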
Structure (SMILES),%Inh [1] [%],%Inh [2] [%],%Inh [3] [%],%Inh [4] [%],%Inh [5] [%],%Inh [6] [%],%Inh [7] [%],%Inh [8] [%],%Inh [9] [%],%Inh [10] [%]
O=c1cc(N2CCOCC2)nc2n(Cc3ccc(F)c(Cl)c3)ccn12 [GSK2297099],19,10,0,0,27,0,0,11,0,0
FC(F)(F)c1ccc(-c2ncn(CCCN3CCOCC3)c2-c2ccncc2)cc1 [SB-217780],11,6,0,28,32,19,1,44,0,13
CCCC(=O)Nc1n[nH]c2ncc(-c3cccc4ccccc34)cc12 [SB-642057],26,24,14,0,0,0,0,15,16,7
Nc1ncnc2c1ncn2-c1cccc2ccccc12 [SKF-97184],16,16,38,0,0,36,11,0,15,28
Nc1ncnc2c1ncn2-c1cccc(F)c1 [SKF-97560],31,0,23,0,9,0,21,0,36,25
COc1cccc(-n2cnc3c(N)ncnc32)c1 [SKF-97416],8,13,39,34,0,8,40,7,1,29
Cc1cccc(-c2nc(Nc3ccc4c(cnn4C)c3)c3ccccc3n2)n1 [GW876731],32,0,26,0,24,0,8,0,0,10
COc1ccc(-c2coc3ccc(-c4nnc(SCc5cccc(C#N)c5)o4)cc23)cc1,16,24,9,0,16,18,26,24,2,0
COc1cccc(C2=C(Nc3cccc(C(=O)O)c3)C(=O)NC2=O)c1 [SB-390770],0,0,4,15,8,0,20,10,6,18
O=C(Nc1n[nH]c2cc(-c3ccccc3F)ccc12)C1CC1 [SB-733371],32,0,34,0,0,0,0,0,0,17
CCc1ccc(-c2ccc3c(c2)-c2nn(C)cc2S(=O)(=O)N3C)cc1,2,41,15,63,10,32,0,21,22,0
CCC(=O)c1c(-c2ccccc2)c2cc(Cl)ccc2c(=O)n1Cc1cc(C(=O)NC2CC2)n(C)n1,0,8,0,30,6,0,8,0,7,0
Fc1cccc(CSc2nnc(-c3ccc4c(c3)CCO4)o2)c1,0,23,14,18,0,8,15,16,9,0
COc1cc2nccc(Nc3ccc(OCc4ccc(NC(C)=O)cc4)cc3)c2cc1OC.Cl [GW440135],0,0,19,0,4,0,2,0,9,5
Cc1cccc(-c2cc(-c3c[nH]nc3-c3ccccn3)ccn2)c1 [GW679395],9,0,0,7,6,12,0,49,0,5
CN1C(=O)C(Nc2ccccc2)=C(c2ccccc2)C1=O [SB-300079],8,0,37,0,0,0,10,12,0,0
O=C1NC(=O)C(c2ccccc2)=C1Nc1cccc(O)c1 [SB-390534],19,0,24,0,0,0,14,7,11,27

Structure (SMILES),%Inh [1] [%],%Inh [2] [%],%Inh [3] [%],%Inh [4] [%],%Inh [5] [%],%Inh [6] [%],%Inh [7] [%],%Inh [8] [%],%Inh [9] [%],%Inh [10] [%]
COc1ccc(Nc2nccc(N3CCC(NS(=O)(=O)c4ccc(NC(C)=O)cc4)C3)n2)cc1 (stereo not shown) [GSK1379729],0,0,0,18,6,0,0,5,0,4
CCn1c(-c2ccoc2)nc2cnccc21 [SB-733887],9,4,0,0,0,0,0,0,18,0
O=C(Nc1n[nH]c2nc(-c3ccccc3)c(Br)cc12)C1CC1 [SB-708998],0,0,7,29,0,0,18,2,0,17
COc1cc2nccc(Nc3cccc(Oc4ccccc4)c3)c2cc1OC.Cl [GW284543],0,0,0,0,10,0,0,0,0,16
Cc1nnc(-c2ccc(C)c(-c3ccc(C(=O)O)cc3)c2)o1 [GW608005],2,2,0,2,3,0,0,2,10,4
Cl.c1ccc(Cn2cnc3cc(Nc4ncnc5ccccc45)ccc32)cc1 [GW272142],0,0,0,0,0,6,0,5,0,1
Nc1n[nH]c2nnc(-c3ccccc3)c(-c3ccccc3)c12 [GW554060],0,1,4,29,4,0,10,8,0,13
COc1cc(Nc2nccc(N3CCC(NC(=O)C4COc5ccccc5O4)C3)n2)cc(OC)c1OC (stereo not shown) [GSK1379761],3,4,0,24,0,12,0,2,0,20
COc1ccc(-c2cc3c(C)nc(N)nc3n([C@H]3CC[C@H](OCCO)CC3)c2=O)cn1,0,9,0,0,16,12,0,23,0,0
Nc1nccc2scc(-c3ccc4c(c3)CCN4C(=O)Cc3ccccc3)c12 [GSK2576924],9,20,0,0,8,7,0,11,2,2
CCC(=O)c1c(-c2ccccc2)c2cc(Cl)ccc2c(=O)n1Cc1cc(S(C)(=O)=O)n(CC(N)=O)n1,0,0,0,0,1,6,0,5,0,0
CN1C(=O)C(Nc2cc(Cl)c(O)c(Cl)c2)=C(c2ccc(Cl)cc2)C1=O [SB-404321],0,0,5,0,0,9,0,0,17,0
Cc1ccc(Oc2ccc(Nc3ncnc4cc[nH]c34)cc2C)cn1,5,8,0,0,16,16,9,6,7,44
O=C(NCc1cccs1)c1cc(C(=O)c2c(Cl)cccc2Cl)c[nH]1 [GW823670],16,13,2,0,0,18,0,0,7,0
Cl.NS(=O)(=O)c1cccc(Nc2cc(-c3ccc(F)cc3)n[nH]2)c1 [GW824645],0,0,35,0,0,0,15,0,0,0
COc1ccc(CNC(=O)NC2CCN(c3ccnc(Nc4ccc(F)cc4)n3)C2)cc1 (stereo not shown) [GSK1379706],14,28,0,3,15,31,0,20,0,0
C[C@@H]1CC[C@H](C(=O)NC2CCCCC2)CN1c1cc(-c2ccc3c(N)n[nH]c3c2)nc(N)n1 [GSK2291363],31,6,32,28,23,6,11,26,8,14
